Measured values as given in PubChem BioAssay AID1006 (Sanford-Burnham Center for Chemical Genomics, 2008).
In all, about 200,000 compounds went through this assay and about 3,000 (1.5%) were called active. Shown is part of a subset that was picked to be rich in actives. Unmarked numbers belong to inactive results.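 How the source made its calls: active means inhibition above about 50% when tested at 10 µM (limit read from the data); inactive means the rest.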

biological target: Luciferin 4-monooxygenase (Photinus pyralis) (UniProt P08659); assay: firefly luciferase enzyme inhibitors, primary screen, artefact control for luciferase-based inhibitor screens, biochemical, luminescence, ATPLite (AID 1006); conditions: 10 min, at 10 µM, active compounds read high
Sequence (P08659 whole entry, looked up): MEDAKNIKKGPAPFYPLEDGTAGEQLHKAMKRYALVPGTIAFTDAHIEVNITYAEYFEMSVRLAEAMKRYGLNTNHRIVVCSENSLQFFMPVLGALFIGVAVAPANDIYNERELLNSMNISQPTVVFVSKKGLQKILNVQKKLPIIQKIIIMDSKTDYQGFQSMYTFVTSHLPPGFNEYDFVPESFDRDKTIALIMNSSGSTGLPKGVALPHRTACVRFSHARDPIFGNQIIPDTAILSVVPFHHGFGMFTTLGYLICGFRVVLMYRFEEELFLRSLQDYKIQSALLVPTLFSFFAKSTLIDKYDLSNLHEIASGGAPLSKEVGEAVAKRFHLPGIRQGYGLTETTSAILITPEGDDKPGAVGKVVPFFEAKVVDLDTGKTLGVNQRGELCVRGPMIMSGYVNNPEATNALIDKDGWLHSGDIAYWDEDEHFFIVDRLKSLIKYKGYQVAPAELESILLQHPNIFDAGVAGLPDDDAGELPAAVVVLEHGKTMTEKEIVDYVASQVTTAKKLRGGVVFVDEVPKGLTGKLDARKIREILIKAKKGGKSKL

Compound	inhibition
CCCCNC(=O)N1CCN(S(C)(=O)=O)CC1	-1.2%
O=C(Nc1ccn(Cc2ccc(F)cc2)n1)c1ccncc1	0.9%
CC(=O)Nc1ccc(OCCC[n+]2cccc(C(=O)[O-])c2)cc1	-2.9%
COc1ccc(-c2noc(-c3ccc(C)cc3)n2)cc1	44.5%
COc1ccc(C2=NOC(COC(=O)c3ccc4ccccc4n3)C2)cc1 (stereo not given)	3.5%
COC(=O)C1C(=O)c2c([nH]c(C(=O)OCCSC)c2C)CC1C (stereo not given)	50.1% (active)
COc1ccc2nc(Nc3nc4cc5c(cc4s3)OCCO5)sc2c1	11.3%
O=C(NNc1cc(Cl)ccc1Cl)c1cccnc1Cl	-7.9%
Cc1nnc(SCC(=O)NNC(=O)c2ccc(Cl)cc2)n1CC1CCCO1 (stereo not given)	-8.3%
CC(=O)c1sc(NC(=O)c2cccc3ccccc23)nc1C	-4.9%
CCc1ccc(OCC(=O)OCC(=O)c2c(N)n(C)c(=O)n(C)c2=O)cc1	-11.1%
Cc1ccc(Cn2ccc(NC(=O)c3cc(C(C)C)on3)n2)cc1	0%
COc1ccc(NC(=O)c2ccc(OC)cc2)cc1	63.1% (active)
C/C(=N\OC(=O)c1ccccc1)c1c(C)nc2cc(C)ccn12	-3.4%
CCCc1nnc(NC(=O)c2cc(OC)cc(OC)c2)s1	-1.1%
Cc1nc(-c2ccccc2)sc1C(=O)/C=C/N(C)C	10.8%
Nc1ccc(-c2nnc(-c3ccc(-c4ccccc4)cc3)o2)cc1	3.7%
N/C(=N\OC(=O)CCc1ccccc1)c1cccnc1	14.6%
O=C(c1cccc(F)c1)N1CCN(c2ccc([N+](=O)[O-])c3cccnc23)CC1	-7.7%
C/C(=C\C(=O)c1ccccc1)Nc1cccc(O)c1	44.4%
COc1ccc(OCC(=O)NNC(=O)c2cccc(C)c2)cc1	-0.5%
COc1ccccc1-c1noc(CSc2nc(C)cc(=O)[nH]2)n1	-0.3%
O=C(N/N=C/c1c(Cl)[nH]c2ccccc12)c1sc2ccccc2c1Cl	5%
COc1ccc(C/C(N)=N/OC(=O)c2ccco2)cc1OC	-2.2%
Cc1nnc(SC(C(=O)Nc2cc(Cl)cc(Cl)c2)c2ccccc2)[nH]c1=O (stereo not given)	-3.6%

Compound	inhibition
O=C(Nc1nc2ccccc2s1)c1ccc2c(c1)OCO2	83.9% (active)
CC/C(O)=C1\C(=O)CC(C)(C)CC1=NCCc1nc2ccccc2[nH]1	-2.7%
O=C(O)C1C2CC2CN1C(=O)c1ccc(Cl)cc1Cl (stereo not given)	-5%
CCOc1ccc(S(=O)(=O)Nc2nccs2)cc1	-7.4%
Cc1cc(C(=O)N/N=C/c2ccccc2[N+](=O)[O-])c(C)o1	32.2%
CCc1ccccc1NC(=O)CN(c1ccc(OC)cc1OC)S(=O)(=O)c1ccccc1[N+](=O)[O-]	-10.9%
COc1ccc(-n2nnnc2SCC(=O)Nc2ccccc2)cc1	-8%
CCOc1ccc2nc(Nc3nc4ccc(NC(C)=O)cc4s3)sc2c1	8.7%
CC(C)(C)c1csc(NC2=NS(=O)(=O)c3ccccc32)n1	77.2% (active)
CC1CCN(C(=S)c2ccc(-c3ccc(Cl)cc3Cl)o2)CC1	3.9%
Clc1ccc2nc(CSc3ccccc3)cn2c1	51% (active)
CCCOC(=O)c1[nH]c2c(c1C)C(=O)CC(c1cc(OC)c(OC)c(OC)c1)C2 (stereo not given)	-2.3%
CCCCC(NC(=O)c1cccc(Br)c1)C(=O)O (stereo not given)	0.5%
COc1ccc(OCc2cccc(C(=O)N3CCCC3)c2)cc1	52.1% (active)
Cc1ccc(-c2noc(CCC(N)=O)n2)cc1	0.2%
COc1cc(SC)ccc1C(=O)NCCOc1ccccc1Cl	-0.8%
O=c1[nH]c(CCl)nc2cc(-c3ccc(Cl)cc3)sc12	93.3% (active)
CC(=O)Nc1ccccc1NC(=O)c1cc(C)cc(C)c1	-8.5%
Cc1cccc(C(=O)c2cccc(C)c2)c1	-6.1%
O=C(NC1CCCC1)c1ccc(Br)s1	3.5%
C/C(N)=C(/C#N)C(=O)COC(=O)c1cc(-c2ccc(C)cc2)nc2ccccc12	12.9%
COc1ccc(NC(=O)CSc2nnc(-c3ccccc3F)n2C2CC2)cc1S(N)(=O)=O	1.6%
COc1ccc2nc(Nc3nc(-c4cc5ccccc5oc4=O)cs3)sc2c1	40.7%
Cn1c(=O)c(Sc2ccc(Cl)cc2)c(O)c2ccccc21	-5.7%
Cc1ccc(-c2nc3ccccc3[nH]2)cc1N	80.7% (active)

Compound	inhibition
COc1ccc(-c2cn3ccsc3n2)cc1	81.3% (active)
CNC(=O)COc1ccc(S(=O)(=O)Nc2ccccc2)cc1	-6.9%
COC(=O)CSc1nccc(-c2cccs2)n1	3.7%
O=C(/C=C/c1ccc(N2CCOCC2)cc1)c1ccccc1	60.8% (active)
C/C(=N\Nc1nc(Nc2ccccc2)nc(N2CCOCC2)n1)c1cccs1	5.5%
O=C(Nc1ccc(NC(=O)c2cccs2)cn1)c1ccco1	83.2% (active)
O=C(COc1cc(Cl)c(Cl)cc1Cl)NCCc1ccccn1	4.2%
COc1ccc(-c2nc(SCC(=O)N3CCOCC3)n[nH]2)cc1	9.9%
COC(=O)NNC(=O)C1CCC(C)CC1 (stereo not given)	-4.8%
c1ccc(CN2CCC(N=C3NN=C(c4ccc5c(c4)OCCO5)CS3)CC2)cc1	-2.4%
N/C(=N\OC(=O)c1ccc([N+](=O)[O-])cc1)c1ccccn1	91.5% (active)
COc1ccc(N=Cc2c(O)[nH]c3ccccc23)cc1OC	6%
CC(C)(C)NC(=O)COC(=O)c1cc(Cl)ccc1[N+](=O)[O-]	1.8%
O=C(Cc1cccs1)Nc1cccc(-c2nc3ccccc3[nH]2)c1	-1.9%
Cc1ccc(C2=C/C(=C\c3cccnc3)C(=O)O2)cc1	52.2% (active)
CC(C)C(=O)OCC(=O)Nc1ccc2c(c1)CCC2	8.9%
Cc1ccccc1-n1nc(C)c2c1N=C1C(Cl)=CC(Cl)=CN1C2c1ccc(C(=O)O)cc1 (stereo not given)	-0.1%
c1ccc2sc(NN=C3CCCC3)nc2c1	62.8% (active)
COc1ccc(OC)c(/C=C/C(=O)OCC(=O)Nc2ccc3c(c2)OCCO3)c1	0.6%
O=C1COc2ccc(C(=O)COC(=O)C3CC(O)CN3S(=O)(=O)c3ccc(Cl)cc3)cc2N1 (stereo not given)	29.8%
COc1ccc(C=Nc2cccc3ncccc23)cc1	-0.8%
CN(C)/C=C(/C(=O)c1ccccc1Cl)S(C)(=O)=O	-6%
Cc1ccc(NC(=O)C(=O)NCc2ccc(/C=N/NC(=O)c3c(C)nc4cc(C)ccn34)o2)cc1	70.8% (active)
CCC(C)(NC(=O)c1ccccn1)C(=O)NC1CCCCC1 (stereo not given)	-4.6%
CCn1c(=S)[nH]c2sc3c(c2c1=O)CCCCC3	-1.8%

Compound	inhibition
Cc1ccc(-c2cc(C(=O)N/N=C/C=C/c3ccco3)c3ccccc3n2)cc1C	73.1% (active)
CCN(CC)c1ccc2oc(=O)c(C)nc2c1	-3%
CCC(=O)N1CCC(C(N)=O)(N2CCCCC2)CC1	-4.7%
Cn1cc(CN2CCCCC2c2ccccn2)c(-c2ccc3c(c2)OCCO3)n1 (stereo not given)	-5%
Cn1c(=O)c(C(=O)Nc2ncccn2)c(O)c2ccccc21	70.3% (active)
O=C(CC1Nc2ccccc2NC1=O)Nc1ccccc1NC(=O)CC1Nc2ccccc2NC1=O (stereo not given)	7.9%
O=C(CSC(=S)N1CCOCC1)c1ccccc1	72.6% (active)
CN(C(=O)c1ccno1)c1nnc(-c2cccnc2)s1	0.1%
COc1ccc(OC)c(N=Cc2c(O)[nH]c3ccccc23)c1	0.1%
COCCn1c(C)cc(C2=NNC(=Nc3ccc(F)cc3)SC2)c1C	17.9%
COc1cccc(C(=O)NCCSc2ccc(Br)cc2)c1	2.1%
CCc1cc2c(=O)c(-c3nc4ccccc4n3C)c(CCCC(=O)O)oc2cc1OC(=O)C(C)(C)C	2.4%
O=C(O)CCCCOn1ccnc1	0.6%
c1ccc(-n2nnnc2-c2cccnc2)cc1	-0.4%
CC1CC(C)CN(S(=O)(=O)c2ccc(C(=O)NN3CCOCC3)cc2)C1 (stereo not given)	0.2%
CC(C)CCC(C)NC(=O)c1ccc2nccnc2c1 (stereo not given)	2.8%
CN(C(=O)COc1ccccc1)c1nnc(-c2ccncc2)s1	-2.1%
O=Cc1ccc(OCc2cn3ccccc3n2)cc1	50.3% (active)
COc1cccc(C(=O)Nc2ccc(N3CCCC3)cc2)c1	67.6% (active)
COc1ccc(/C=C(/CC(=O)Nc2ccc(C)cc2)c2nc3ccccc3s2)cc1	-7.9%
Cc1noc(C)c1S(=O)(=O)N(C)Cc1ccccc1	-6.5%
COC(=O)C1=C(C)N(C)C(=O)NC1c1ccc([N+](=O)[O-])o1 (stereo not given)	-8%
COc1cccc(-c2nc(S(=O)(=O)c3ccccc3)c(N3CCOCC3)o2)c1	-0.7%
O=C1c2cccnc2C(=O)N1Cc1cccs1	-1.3%
O=C(O)c1ccc(N/N=C/c2cn(-c3ccccc3)nc2-c2cccs2)cc1	92.2% (active)
